Experimental data taken from PubChem BioAssay AID2315 (National Center for Advancing Translational Sciences (NCATS), 2010).
Several values for one entry are separate records, joined by “and”; a condition that tells them apart may be missing. Equal values may be shown once. Hit rate of the full screen: of about 290,000 compounds, about 27,000 (9.3%) were called active. Rule as the data show it: active = inhibition mostly above about 28% (no sharp cut-off); inactive = mostly below about 43%. Only a selection was taken, and actives are over-represented in it overall.

Assay: A qHTS for Small Molecule Inhibitors of Shiga Toxin; as to inhibition: 0% is about no effect
Details: Vero cells, Shiga toxin protein synthesis inhibition reporter; at 38.7 µM, active compounds read high

| SMILES | inhibition |
| --- | --- |
| CC(NCCc1ccc(S(N)(=O)=O)cc1)C(=O)NCc1ccccc1 (stereo not given) | 45.3% (inactive) |
| CCN1C(=O)/C(=C2/Sc3ccccc3N2CCCS(=O)(=O)O)SC1=S | 13.4% (inactive) and -2.41% (inactive) |
| O=C(Nc1ccncc1)c1cc2ccccc2o1 | 57.4% (active) |
| O=C(CC1CCCCC1)NCc1ccccc1 | 107% (active) |
| CN(C)S(=O)(=O)c1cccc(NC(=O)Cc2ccsc2)c1 | -2.02% (inactive) |
| O=C(CCc1ccc(S(=O)(=O)NC2CCCCC2)cc1)NCc1ccccc1 | -10% (inactive) |
| O=C(c1cc2nc(-c3ccccc3)cc(-c3ccccc3)n2n1)N1CCC2(CC1)OCCO2 | 10.6% (inactive) |
| Nc1nnnn1/N=C/c1cc([N+](=O)[O-])ccc1O | 19.7% (inactive) |
| COC(=O)N/N=C/c1cn(CCCOc2ccc(C)cc2)c2ccccc12 | 37.2% (active) |
| Cc1onc(-c2ccccc2Cl)c1C(=O)OCC(=O)c1ccccc1 | 71.6% (active) |
| COc1ccc(C(=O)Nc2nc(-c3ccc(S(=O)(=O)N4CCOCC4)cc3)cs2)cc1 | -8.19% (inactive) |
| CC(=O)c1nn(-c2cccc(Br)c2)cc1C(=O)c1cccc2ccccc12 | -19.7% (inactive) |
| CCOc1ccccc1NC(=S)N1CCN(c2cccc(C)c2C)CC1 | -4.41% (inactive) |
| Cc1nc(C(=O)NCc2ccccc2)sc1C1(C)CC(c2cccnc2)=NO1 (stereo not given) | -4.88% (inactive) |
| OCCN1CCN(c2nnc(-c3ccccc3)c3ccccc23)CC1 | -4.9% (inactive) |
| COc1ccccc1N(C)C(=O)c1cc(S(=O)(=O)N2CCc3ccccc32)cn1C | 8.5% (inactive) |
| CCN(CC)S(=O)(=O)c1cc(C(=O)Nc2ccccn2)ccc1C | 119% (active) |
| Cc1ccc(OCC(=O)Nn2cnc3ccccc32)cc1 | -4.5% (inactive) |
| COc1ccc2ccccc2c1/C=N/NC(=O)c1cc(C)[nH]n1 | 7.72% (inactive) |
| CCC1CCCCN1C(=O)CSc1nc(C)cc(C)n1 (stereo not given) | -8.51% (inactive) |
| O=C(NCCc1ccccc1)C1CCN(S(=O)(=O)c2ccc(Br)s2)CC1 | 9.64% (inactive) |
| O=C(CNC(=O)c1ccc(-c2ccccc2)cc1)OCc1ccc(Cl)cc1 | -7.89% (inactive) |
| CC1(C)C(C=C(Cl)Cl)C1C(=O)NC(O)C(=O)c1ccccc1 (stereo not given) | -9.33% (inactive) |
| COc1ccc2c(c1)CCc1c(C(=O)N3CCCC3)noc1-2 | 55.2% (active) |

| SMILES | inhibition |
| --- | --- |
| O=C(Nc1ccccc1)Nc1nc2ccccc2s1 | 106% (active) |
| CC(C)CNC(=S)NNC(=O)c1nn(C)cc1Cl | 4.35% (inactive) |
| CCOc1cccc(-c2nnc(SCC(=O)NC3CC3)n2C)c1 | 27% (inactive) |
| CC/C(=N\NC(=O)c1ccccc1O)c1c(O)n(Cc2ccccc2)c(=O)[nH]c1=O | 58.6% (active) |
| O=C(CCC(=O)Nc1ccccc1)N/N=C/c1ccccc1F | 144% (active) |
| COc1ccc(N(CC(=O)NCC2CCCO2)C(=O)CCC(=O)Nc2nccs2)c(OC)c1 (stereo not given) | 16.4% (inactive) |
| CCc1ccc(/C=N/NC(=O)c2nnn(-c3nonc3N)c2CN2CCc3ccccc32)cc1 | -4.83% (inactive) |
| CCCCCNC(=O)Cc1ccc(OC)cc1 | 35.5% (inactive) |
| COC(=O)C(CC(C)C)NS(=O)(=O)c1cc(Br)ccc1Br (stereo not given) | 40.7% (inactive) |
| Cc1cc(C)nc(N/N=C/c2c(CO)cnc(C)c2O)n1 | 3.16% (inactive) |
| COC(=O)c1ccccc1SC1CC(=O)N(c2cccc(C)c2)C1=O (stereo not given) | 25.9% (inactive) |
| COc1ccccc1C1CCN(C(=S)Nc2ccc(Br)cc2)CC1 | 47.5% (active) |
| COc1ccccc1C(=O)NCc1nnc(SC(C)C(=O)Nc2nccs2)n1C (stereo not given) | 10.7% (inactive) |
| Cc1ccc(NC(=O)Cn2nc(C)c3ccccc3c2=O)c(C)c1 | 10.2% (inactive) |
| COc1ccc2[nH]c(C(=O)N/N=C/c3cc(OC)c(OC)c(OC)c3)cc2c1 | 8.34% (inactive) |
| CCOCCc1nn2c(=O)cc(CSCC(=O)Nc3cccc(C)c3C)nc2s1 | -13.9% (inactive) |
| CCn1c(=N)c(C(=O)NCCCOC)cc2c(=O)n3cccc(C)c3nc21 | -7.15% (inactive) |
| COc1cccc(Nc2nc(N)c([N+](=O)[O-])c(NCc3ccco3)n2)c1 | 45.8% (inactive) |
| Cc1cc(Cl)nc(NC(=O)Nc2cccc(Cl)c2)n1 | 61.3% (inactive) |
| COc1ccc(NC(=O)c2ccc(C#CC(C)(C)O)cc2)cc1 | 28% (inactive) |
| O=C(CN1CCCCCC1)Nc1ccc(Cl)cc1F | 1.73% (inactive) |
| Cc1ccc(S(=O)Cc2ccc(C(=O)N3CCN(C4CCCCC4)CC3)o2)cc1 (stereo not given) | -3.36% (inactive) |
| O=C(/C=C/c1cnc2ccccc2n1)NC1CCCCCC1 | 112% (active) |
| CC(=O)NN1C(=O)c2ccccc2NC1c1ccccc1 (stereo not given) | 4.01% (inactive) |

| SMILES | inhibition |
| --- | --- |
| O=C(CCCC(=O)N1CCN(c2cccc(Cl)c2)CC1)c1ccccc1 | 25.1% (active) |
| Nc1nc(SCC(=O)Nc2ccc(Cl)cc2C(F)(F)F)n[nH]1 | -27.1% (inactive) |
| COc1ccc(NC(=O)CN2C(=O)COc3ccc(S(=O)(=O)N4CCOCC4)cc32)cc1 | -3.8% (inactive) |
| Cc1c(C)c2ccc(OCC(=O)N3CCC(C(=O)O)CC3)c(C)c2oc1=O | -1.33% (inactive) |
| CS(=O)(=O)N(CC(=O)N1CCOCC1)c1cccc(Cl)c1Cl | 1.97% (inactive) |
| Nc1nonc1-c1noc(-c2ccc(Br)o2)n1 | 24.2% (inactive) |
| COc1ccc(C(=O)NCc2nnc(SCCOc3ccccc3)n2C)cc1 | -8.47% (inactive) |
| COc1ccc(NC(=O)c2cccc(Cl)c2)c[n+]1[O-] | -4.4% (inactive) |
| Fc1cccc(Cl)c1CSc1ccc(-c2ccco2)nn1 | 89% (active) |
| Oc1c(Cl)cc(Cl)cc1/C=N/c1ncn[nH]1 | -2.31% (inactive) |
| COc1ccc(C(=O)NC(=S)N2CCCCC2c2cccnc2)cc1OC (stereo not given) | -4.75% (inactive) |
| Cc1cc(C)cc(NC(=O)C2CCCN(S(=O)(=O)c3ccc4[nH]c(=O)ccc4c3)C2)c1 (stereo not given) | 14.1% (inactive) |
| CO/N=C(\N)c1ccc([N+](=O)[O-])cc1 | -2.22% (inactive) |
| COc1ccc(Nc2nc(NCc3ccco3)nc(N/N=C/c3ccccc3Cl)n2)cc1 | 7.02% (inactive) |
| COc1cc2ccccc2cc1C(=O)Nc1ccc(N2CCOCC2)cc1 | 18.7% (inactive) |
| COc1nc(-c2ccc(Cl)cc2)ccc1-c1noc(-c2cccs2)n1 | -10.5% (inactive) |
| Oc1ccc2nc(Cc3ccccc3)[nH]c2c1 | 54.8% (inactive) |
| CN(C(=O)COC(=O)c1nc(Cl)ccc1Cl)C1CCS(=O)(=O)C1 (stereo not given) | -15.4% (inactive) |
| CCN(c1ccccc1)S(=O)(=O)c1ccc(C(=O)Nc2nccs2)cc1 | -6.9% (inactive) |
| O=C(c1ccccc1)N1CCC(CC2CC(c3ccc(Cl)cc3)=NO2)(C(=O)NCC2CCCCC2)CC1 (stereo not given) | -0.8% (inactive) |
| O=C(N/N=C/c1sc(N2CCCCC2)nc1-c1cccs1)c1cccnc1 | -9.51% (inactive) |
| CCOc1ccccc1NC(=O)NC1CCCCCCC1 | -4.06% (inactive) |
| COc1ccc(-c2onc(C)c2-c2ccc3c(c2)OCCO3)c(O)c1 | -15% (inactive) |
| COC(=O)CSc1nccc(-c2cccs2)n1 | 46.2% (inactive) |

| SMILES | inhibition |
| --- | --- |
| C/C(=N/NC(=O)c1ccc(Br)o1)c1ccc(C)o1 | 91.6% (active) |
| COc1ccc(OC)c(S(=O)(=O)n2c([N+](=O)[O-])cnc2C)c1 | -7.62% (inactive) |
| Cc1ccc(-n2c(C)cc(/C=C(\C#N)C(=O)NCC3CCCO3)c2C)cc1 (stereo not given) | 108% (active) |
| O=C(NCc1ccccn1)c1cc(Br)ccc1Cl | 29.6% (inactive) |
| COc1cc(NS(=O)(=O)c2ccc(NC(=O)c3ccc([N+](=O)[O-])cc3)cc2)ncn1 | -2.79% (inactive) |
| Cc1ccc2[nH]c3c(=O)n(CC(=O)NCCc4ccc(Cl)cc4)ncc3c2c1 | 21.6% (inactive) |
| COCc1ccc(CN2CCC(Oc3ccc(C(=O)NCc4ccccn4)cc3)CC2)o1 | -9.34% (inactive) |
| COc1ccc(-c2cn(-c3ccc(OC)cc3)c(=S)[nH]2)cc1 | 38.6% (inactive) |
| O=C(NCc1ccccc1Cl)C1CCN(c2ncnc3c2nc2n3CCCCC2)CC1 | -9.78% (inactive) |
| CN(C)c1ccc(S(=O)(=O)NCC(=O)NCC2CCCCC2)cc1[N+](=O)[O-] | 3.92% (inactive) |
| CC(=O)Nc1ccc(S(=O)(=O)NCC2CCC(C(=O)NCCc3ccccc3)CC2)cc1 (stereo not given) | 3.01% (inactive) |
| CCCC[C@]12Cc3cc(OC)c(OC)cc3C(O1)C1=C(CC3(CCCCC3)OC1=O)O2 | inactive |
| COc1cccc(OCc2cc(C(=O)N3CCN(C(=O)c4ccco4)CC3)no2)c1 | 64.7% (active) |
| CS(=O)(=O)c1ccc(Cl)c(NC(=O)Nc2ccccc2)c1 | 38.5% (inactive) |
| CC1C(=O)Nc2ccccc2N1C(=O)c1ccc(F)cc1F (stereo not given) | 26.5% (inactive) |
| COc1ccccc1OCCOc1ccc(/C=C2\C(=N)N3N=C(C)SC3=NC2=O)cc1 | 2.39% (inactive) |
| CN1CCN(S(=O)(=O)c2cccc(C(=O)O)c2)CC1 | 24% (inactive) |
| Nc1nc(Nc2ccccc2)nc(NCCO)c1[N+](=O)[O-] | 16.8% (inactive) |
| O=C(NCc1ccccc1)c1ccc(S(=O)(=O)Nc2cccc(C(F)(F)F)c2)cc1 | -3.31% (inactive) |
| Cc1ccc(C)c(NC(=O)c2ccc(OC(=O)c3ccco3)cc2)c1 | 32.9% (inactive) |
| O=C(O)c1cccc2c1C(=O)N(C1CCCC1)C2 | -4.27% (inactive) |
| CC(C)(C)NS(=O)(=O)c1ccc(NC(=O)C2CCCO2)cc1 (stereo not given) | -21.4% (inactive) |
| CCOc1ccc(NCCC(=O)c2ccc3c(c2)OCO3)cc1 | 21.5% (inactive) |
